# In ChEMBL document CHEMBL5308504, “Tm Shift (DSF) assay results for EUbOPEN Chemogenomics Library” (2023):
# Values joined by “and” are separate entries in the source; they are usually repeats but may differ in a detail not shown here. Identical values can stand only once.
# Biological target: Casein kinase I isoform delta (Homo sapiens) (UniProt P48730)
# Conditions: Compound concentration 20.0 uM, Protein concentration 2.0 uM, Result type QC Liability
# Casein kinase I isoform delta (Homo sapiens), sequence (P48730 whole entry, looked up, canonical isoform): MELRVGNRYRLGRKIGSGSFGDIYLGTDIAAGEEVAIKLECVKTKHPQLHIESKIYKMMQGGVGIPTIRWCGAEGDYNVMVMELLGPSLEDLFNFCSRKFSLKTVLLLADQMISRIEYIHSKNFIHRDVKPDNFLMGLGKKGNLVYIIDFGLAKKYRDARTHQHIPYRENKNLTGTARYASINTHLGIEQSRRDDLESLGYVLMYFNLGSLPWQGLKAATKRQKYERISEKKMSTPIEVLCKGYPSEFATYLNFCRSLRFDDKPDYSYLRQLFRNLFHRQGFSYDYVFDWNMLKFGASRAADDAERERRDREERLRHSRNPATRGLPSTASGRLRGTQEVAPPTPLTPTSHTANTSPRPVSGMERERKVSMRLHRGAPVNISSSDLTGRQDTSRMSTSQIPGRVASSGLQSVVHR
row,SMILES,ΔTm [°C]
1,CN(C)C/C=C/C(=O)Nc1ccc(C(=O)Nc2cccc(Nc3ncc(Cl)c(-c4c[nH]c5ccccc45)n3)c2)cc1,-0.47
2,COc1c(-c2cn(C3CCC(=O)NC3=O)nn2)csc1C(=O)N1CCCC1 (stereo not given),0
3,CN[C@@H](C)C(=O)N[C@H](C(=O)N1CCC[C@H]1c1nc(C(=O)c2ccc(F)cc2)cs1)C1CCCCC1,0.62
4,CN(CC(=O)Nc1ccc(F)c(F)c1F)C(=O)c1ccc2c(c1)OCCO2,0.08
5,O=S(=O)(Nc1ccc(C(O)(C(F)(F)F)C(F)(F)F)cc1)c1cccs1,0.38
6,O=C(O)Cc1ccc(CCNS(=O)(=O)c2ccc(Cl)cc2)cc1,0.01
7,Cc1nccc(COC(=O)N2C[C@@H]3[C@@H](CNC(=O)c4ccc5[nH]nnc5c4)[C@@H]3C2)n1,0.34

# Biological target: Glycogen synthase kinase-3 beta (Homo sapiens) (UniProt P49841)
# Conditions: Compound concentration 20.0 uM, Protein concentration 2.0 uM, Result type QC Liability
# Glycogen synthase kinase-3 beta (Homo sapiens), sequence (P49841 whole entry, looked up): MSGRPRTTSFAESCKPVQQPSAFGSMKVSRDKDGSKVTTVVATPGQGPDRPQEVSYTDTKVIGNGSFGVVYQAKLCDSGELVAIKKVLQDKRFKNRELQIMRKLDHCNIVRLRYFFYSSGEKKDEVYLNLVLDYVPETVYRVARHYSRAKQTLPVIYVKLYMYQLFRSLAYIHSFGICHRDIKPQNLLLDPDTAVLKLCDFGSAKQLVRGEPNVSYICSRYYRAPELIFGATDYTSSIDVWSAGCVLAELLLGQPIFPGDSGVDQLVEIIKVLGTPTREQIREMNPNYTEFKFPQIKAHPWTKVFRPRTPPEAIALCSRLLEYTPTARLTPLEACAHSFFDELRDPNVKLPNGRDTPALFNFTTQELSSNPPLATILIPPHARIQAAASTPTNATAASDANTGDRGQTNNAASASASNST
row,SMILES,ΔTm
1,CC1CCN(c2ccnc(NCc3cn(C)cn3)n2)CC1,-0.33 °C
2,O=C(O)C[C@H]1CC[C@H](c2ccc(NC(=O)c3nnc(Nc4ccc(F)c(F)c4)o3)cc2)CC1,-0.67 °C
3,NCC1CCC(CNc2nc(NCc3ccccc3OC(F)(F)F)ncc2[N+](=O)[O-])CC1 (stereo not given),3.29 °C
4,CC(=O)Nc1c(F)cc(C(=O)N[C@H]2CC[C@H](O)CC2)cc1O[C@@H](C)c1ccccc1,-0.82 °C
5,COc1ccc(-c2csc(NC(=O)[C@H]3CCCCN3S(=O)(=O)c3ccc(C)cc3)n2)cc1,9.29 °C
6,CCc1ccccc1C(=O)Nc1n[nH]c2c(C)c(F)c(C3C(C#N)=C(C)N(C)C(C)=C3C#N)cc12,8.17 °C
7,Cn1cnc(Cn2ccc3ccc(CNCc4[nH]c5ccccc5c4[C@H]4NC(=O)c5ccc(O)cc54)cc32)c1,-0.76 °C
8,COc1cccc(CNc2ccc(S(=O)(=O)Nc3nc4ccccc4s3)cc2)c1O,0.88 °C
9,C[C@@H]1OCC2(CCN(c3cnc(Sc4ccnc(N)c4Cl)c(N)n3)CC2)[C@@H]1N,0.28 °C
10,CC(C)c1cnn2c(NCc3ccccc3)cc(NCCCCCCN)nc12,-0.56 °C
11,O=C(O)CCCCN(CCc1ccccc1OCc1ccc(CCc2ccccc2)cc1)Cc1ccc(C(=O)O)cc1,-0.16 °C
12,COc1ccc2c(O[C@@H]3C[C@H]4C(=O)N[C@]5(C(=O)O)CC5/C=C\CCCCC[C@H](NC(=O)OC5CCCC5)C(=O)N4C3)cc(-c3csc(NC(=O)C(C)C)n3)nc2c1C (stereo not given in full),-0.22 °C [middle of 4 runs]
13,C[C@@H](COCCC(=O)N1CCN(c2ncc(C(F)(F)F)cn2)CC1)Nc1cn[nH]c(=O)c1C(F)(F)F,-0.82 °C
14,CCn1c(=O)c2c(C)c(C(=O)N3CCC(O)CC3)sc2n(CCC(F)(F)F)c1=O,-0.42 °C
15,O=C(CNC(=O)c1ccc(-c2ccccc2)cc1)NC1CCCc2ccccc21 (stereo not given),-2.76 °C
16,O=C1COc2cc(C(=O)N(Cc3ccc(C(=O)Nc4ccncn4)cc3)C3CC3)ccc2N1,-0.19 °C
17,CC(=O)Oc1ccc2c(c1)[C@@]1(C)CCC[C@](C)(C(=O)OC(=O)[C@@]3(C)CCC[C@]4(C)c5cc(OC(C)=O)ccc5CC[C@@H]34)[C@@H]1CC2,-0.85 °C
18,CC(C)C(=O)N1CCC(c2cn(C)c3ncc(NC(=O)c4cccc(C#N)c4)c(C(F)(F)F)c23)CC1,-0.4 °C
19,Cc1nccn1-c1ccc(Sc2cccc(C3(C(N)=O)CCOCC3)c2)cc1,0.36 °C
20,CCn1c(CNC(=O)c2ncc(C)nc2N)[n+](CC)c2ccc(C(=O)N(C)CCN(C)C)cc21,-0.02 °C
21,O=C(O)CCC/C=C\C[C@@H]1[C@@H](/C=C/[C@@H](O)COc2cccc(C(F)(F)F)c2)[C@H](O)C[C@@H]1O,0.65 °C
22,COc1cc2nc(C)nc(N[C@H](C)c3cc(N)cc(C(F)(F)F)c3)c2cc1O[C@H]1CCOC1,0.96 °C
23,NCc1ccc(OCCCc2sc(-c3ccc4c(c3)/C(=N/Nc3nc5ccccc5s3)CCC4)nc2C(=O)O)cc1,-0.12 °C
24,CN(C)C(=O)c1cc2cnc(Nc3ccc(N4CCN(CCCCNC(=O)COc5cccc6c5C(=O)N(C5CCC(=O)NC5=O)C6=O)CC4)cn3)nc2n1C1CCCC1 (stereo not given),-0.75 °C
25,COc1cc2nc(-c3cc(F)ccc3O)nc(N[C@@H]3CNC[C@H]3C(C)(C)O)c2cc1OC,3.22 °C
26,Cc1c(NC(=O)COc2ccc(Cl)cc2C(=O)c2cc(F)cc(C(F)(F)F)c2)ccc(C(=O)O)c1F,1.73 °C and 2.32 °C
27,Cc1cc2nc(N3CCC(C(=O)NC4CCCC4)CC3)n(C(C)C)c2cc1C,0.31 °C
28,CN(C)C/C=C/C(=O)Nc1cc2c(Nc3ccc(F)c(Cl)c3)ncnc2cc1OC[C@@H]1CCCO1,2.63 °C
